# Compounds with a hit are over-represented: about 2.3% of the library has one in this group of screens.
# CHRM1 antagonist: antagonists of human M1 muscarinic receptor | P11229 | CHO-K1 hM1, Fluo-8 calcium fluorescence, ACh EC80 antagonist | inhibition, % at 3 µM | 1.3% of 360,000 active | AID 588852;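 active = percent inhibition above its own plate's cutoff, namely the mean of that plate's compound wells plus 3 SD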;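 note: peak over basal fluorescence ratio during 140 s after agonist addition; 0% = ACh EC80 plus DMSO and 100% = DMSO alone without agonist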
# Target sequence (P11229 whole entry, looked up): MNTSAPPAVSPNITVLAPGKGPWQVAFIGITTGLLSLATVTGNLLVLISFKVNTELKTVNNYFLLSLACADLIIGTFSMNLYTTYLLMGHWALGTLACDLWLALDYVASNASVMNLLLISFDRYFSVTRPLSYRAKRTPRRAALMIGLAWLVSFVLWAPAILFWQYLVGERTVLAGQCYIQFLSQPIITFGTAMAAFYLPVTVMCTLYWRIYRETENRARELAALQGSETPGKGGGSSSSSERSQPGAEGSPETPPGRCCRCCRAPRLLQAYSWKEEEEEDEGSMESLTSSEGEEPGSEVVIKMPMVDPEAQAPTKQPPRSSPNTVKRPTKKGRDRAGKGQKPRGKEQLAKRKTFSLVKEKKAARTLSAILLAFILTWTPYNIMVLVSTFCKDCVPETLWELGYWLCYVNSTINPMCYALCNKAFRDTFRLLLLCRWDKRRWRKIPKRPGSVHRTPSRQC
# CHO-K1 Ca ag: M1 agonist counterscreen hit in parental CHO-K1 cells; Fluo-8 calcium fluorescence; scaled to maximal ATP response, vehicle zero; 0.48% of 360,000 active; activation, % at 3 µM; in the data active = activation above about 15%;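 note: untransfected CHO-K1 host cells lacking M1 receptor as counterscreen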
# M1 PAM: potentiates human M1 receptor response to acetylcholine. CHO-K1 hM1, Fluo-8 calcium fluorescence, ACh EC20; 0% = ACh EC20, 100% = maximal ACh. 0.088% of 360,000 active. activation, % at 3 µM. P11229; in the data active = activation above about 19%, passing the limit was not always enough
# M1 PAM parental: M1 PAM counterscreen hit in parental CHO-K1 cells. activation, % at 3 µM. AID 602247. 0.02% of 360,000 active. ATP EC20, Fluo-8 calcium fluorescence; 0% at ATP EC20, 100% at ATP max;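 active = activation above the run cutoff, the mean activation of all test compounds plus 3 SD, cut at about 40% in these data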;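 note: peak over basal fluorescence ratio in a 140 s read after ATP addition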
# CHO-K1 Ca antag: nonselective inhibitor or artifact in parental CHO-K1 cells | 0.6% of 360,000 active | inhibition, % at 3 µM | ATP-induced calcium, Fluo-8 fluorescence;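 active = inhibition above a per-plate cutoff, the plate's mean sample inhibition plus 3 SD, cut at about 24% in these data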;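 note: 0% = DMSO plus EC80 ATP and 100% = DMSO alone without ATP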
# CHRM1 agonist: activates human CHRM1 receptor; P11229; CHO-K1 hM1, Fluo-8 calcium fluorescence, agonist mode; 0% DMSO, 100% acetylcholine EC100; activation, % at 3 µM; 0.33% of 360,000 active;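 active = activation above the run's mean compound activation plus 3 SD, cut at about 16% in these data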;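 note: peak over basal fluorescence ratio within a 140 s kinetic read after compound addition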
# An asterisk follows results filed as active; / = no result shown; ! = a repeat was not active.
SMILES,CHRM1 antagonist,CHO-K1 Ca ag,M1 PAM,M1 PAM parental,CHO-K1 Ca antag,CHRM1 agonist
CC(=O)Nc1cccc(NC(=O)CCNC(=O)c2ccccc2)c1,-5,0,13,-2,-10,1
Cc1c(C(=O)NCc2ccc3c(c2)OCO3)oc2ccc(S(=O)(=O)N3CCCC3)cc12,18,5,-7,10,3,-2
CCOc1cc(/C=N/NC(=O)C2CCCC2)ccc1OC(C)C,-1,1,2,4,-6,-5
CC1CN(C(=O)CSc2nc(N)cc(N)n2)CC(C)O1 (stereo not given),0,0,1,-4,-4,-3
CC(C)(C)NC(=O)c1ccccc1-c1nc2ccccc2s1,-5,33*,5,9,0,18*
CCSc1nc2sc3c(c2c(=O)n1-c1ccccc1)CCN(C)C3,22,1,-17,6,-1,-8
CN1CCN(C=Nc2nc3ccccc3nc2N2CCCC2)CC1,34*,0,-18,3,-11,-5
Cc1ccc(-c2c[n+]3c(n2-c2ccccc2)SCC3)cc1,54*,1,-21,13,-6,-8
CC(C)Cc1ccc(C(C)C(=O)Nc2nccs2)cc1 (stereo not given),-1,17*,1,22,8,24*
CC(=O)c1cccc(N=c2scc(-c3ccc(S(=O)(=O)N4CCOCC4)cc3)n2CCO)c1,31,10,-18,-6,32*,-2
N#CC1(Nc2ccc([N+](=O)[O-])cc2)CCCC1,4,0,0,2,-6,-1
OCC1(Cc2ccccc2)CCN(CCCC2CCCC2)CC1,34*,5,-21,4,-5,-5
Cc1cc2ccccc2n1CCNCc1c(C(=O)N2CCOCC2)nc2ccccn12,-14,11,3,12,24*,-1
C=CCn1c(O)c(C=Nc2ccccc2)sc1=S,2,-1,3,-12,29*,-9
NS(=O)(=O)c1ccc(CCNS(=O)(=O)c2cccc3nsnc23)cc1,5,0,-2,-14,7,-3
CCN(CC)c1ccc(/C=C/c2ccc3ccc(OC)cc3[n+]2CC)cc1,48*,11,-14,-25,57*,3
COc1cccc(CC2(CO)CCN(S(=O)(=O)c3ccc(OC)cc3OC)CC2)c1,-9,1,1,-9,1,-1
O=C1C=C(NC(=O)Nc2ccc(Cl)c(Cl)c2)CCC1,13,7,-12,-2,30*,1
CCOCCCn1c(=S)[nH]c2cc(C(=O)N3CCN(c4ccccc4)CC3)ccc2c1=O,-3,1,-1,15,-14,-5
CCN(CC)CCNc1ccnc2cc(Cl)ccc12,-5,1,-4,8,-18,-14
Cc1cc(N2CCN(C(c3ccccc3)c3ccccc3)CC2)n2ncnc2n1,30*,3,-13,6,-5,-1
C[n+]1c(-c2ccccc2)cc2c(=Cc3ccc([N+](=O)[O-])cc3)c3ccccc3n21,42*,0,-27,11,-12,-8
Cc1ccc([N+](=O)[O-])cc1N=Cc1ccc(Br)s1,11,0,-3,5,-6,-3
C[C@H](CO)N1C[C@H](C)[C@@H](CN(C)S(=O)(=O)c2ccccc2)Oc2c(NC(=O)Nc3ccc4c(c3)OCO4)cccc2C1=O,-10,3,0,10,-10,-4
O=C(c1ccccc1)c1ccc(OCCCN2CCCCC2)cc1,34*,0,-21,11,-6,-6
SMILES,CHRM1 antagonist,CHO-K1 Ca ag,M1 PAM,M1 PAM parental,CHO-K1 Ca antag,CHRM1 agonist
O=C(O)c1ccc(S(=O)(=O)NC2CCCc3ccccc32)cc1 (stereo not given),-6,0,4,9,-10,0
COc1ccc(C(C)C)cc1-c1cccc2nncn12,7,3,-5,0,11,-4
Cc1ccc(NC(=O)[C@@H]2CCCN2C(=O)c2cccs2)cc1S(=O)(=O)N1CCCCC1,-12,0,6,23,-20,-8
C[C@H](CO)N1C[C@H](C)[C@@H](CN(C)S(=O)(=O)c2cccs2)Oc2ccc(NC(=O)Cn3cnnn3)cc2C1=O,26*,0,-22,14,-9,-10
Cc1ccc(C(C)(C)C)c(OCCN2CCCC2)c1,67*,1,-24,16,-1,-10
CN(Cc1ccccc1)S(=O)(=O)c1ccc(NC(=O)c2ccccc2C(=O)O)cc1,-17,0,16,13,-9,-3
O=C(Nc1ccccc1N1CCN(C(=O)c2ccccc2)CC1)c1cc(Br)ccc1Cl,14,0,0,-8,26*,-1
CC(=O)Oc1cc2c(cc1Cl)C1(CC(c3ccccc3Cl)O2)CC(C)(C)NC(=S)N1 (stereo not given),47*,0,-12,11,-5,-3
COc1ccc(NC(=O)CN(C)C(=O)c2cc(-c3ccc(OC)cc3)nc3ccccc23)cc1,29*,5,-10,0,0,-2
Cc1ccccc1C(=O)N1CCC(C(=O)Nc2ccccn2)CC1,11,0,0,-10,-6,-3
COc1ccc(C(=O)OCCc2sc[n+](CC(=O)c3ccccc3)c2C)cc1,69*,1,-32,-16,1,-11
CC12CCC(=O)C=C1CCC1C2C(O)CC2(C)C1CCC2(O)C(=O)COC(=O)CCC1CCCC1 (stereo not given),41*,3,-31,10,0,-11
Cc1nc2ccc(NC(=S)NC3CC3)cc2nc1C,9,0,-5,-15,27*,-5
COC(=O)C1=C(C)NC(C)=C([N+](=O)[O-])C1c1ccccc1C(F)(F)F (stereo not given),-17,0,-3,8,35*!,-3
O=[N+]([O-])c1cccc(SSc2cccc([N+](=O)[O-])c2)c1,-3,0,9,12,-3,11
CCN(CC(=O)NCc1ccc(F)cc1)C(=O)Cc1ccc(OC)cc1,7,0,-1,-9,-2,-3
CC(C)C[C@H]1CN=C(Nc2ccccc2)N1CCc1cccc(F)c1,57*,85*,-39,-23,43*,63*
CN1CCN(c2ccccc2NC(=O)c2ccc(-c3ccccc3[N+](=O)[O-])o2)CC1,-4,4,5,13,-5,-4
CCc1c(C#N)c(SCCC(=O)Nc2ccc(F)cc2)nc2c1C(=O)CC(C)(C)C2,38*,3,-18,0,2,0

# Assay outcomes: PubChem BioAssay, The Scripps Research Institute Molecular Screening Center
